NPSR antagonist – blocks cAMP signaling of the human neuropeptide S receptor; Q6W5P4; CHO-NPSR cells, cAMP TR-FRET, antagonist mode; Potency, µM (series often up to 38.3 µM), for the others: at the top dose activity change, negative = inhibition, actives largely listed as inhibitors; hit rate 1% among 220,000; AID 1461; active means well fitted curve in the direction sought with a large enough effect; inconclusive means small, poorly fitted or top-dose-only effect, or another doubt; inactive means no such curve, though single readings can be large; an effect the other way counts as inactive or inconclusive; further: potency means the concentration at half of the fitted maximal effect; nearly all actives have a fitted effect of over 50% in size
ALDH1A1 block – inhibitors of human aldehyde dehydrogenase 1A1 | Purified ALDH1A1, NADH fluorescence, propionaldehyde substrate | Potency, µM (highest dose often 75.3 µM), without a hit: at the top dose activity, negative = inhibition, most hits filed as inhibitors | hit rate 7.3% among 220,000;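 further: potency means the concentration at half of the fitted maximal effect; plate controls were no enzyme wells and a reference inhibitor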
JMJD2E inh – inhibitors of human JMJD2E histone demethylase. B2RXH2. JMJD2E catalytic domain, FDH-coupled NADH fluorescence (FDH is formaldehyde dehydrogenase). Potency, µM (doses to about 57.1 µM), inactives show top-dose activity change, negative = inhibition, hits mostly inhibitors. hit rate 1.6% among 230,000;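 further: potency means the concentration at half of the fitted maximal effect; 0% = wells with enzyme and -100% = buffer wells without enzyme; nearly all actives have a fitted effect of over 50% in size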
Sfp inh – blocks B. subtilis Sfp PPTase activity; Potency, µM, inactives show largest response in the series, negative = inhibition, actives largely listed as inhibitors; Q9F4F7; hit rate 3.5% among 310,000; Biochemical Sfp PPTase activity, qHTS; active means well fitted curve in the direction sought with a large enough effect; inconclusive means small, poorly fitted or top-dose-only effect, or another doubt; inactive means no such curve, though single readings can be large; an effect the other way counts as inactive or inconclusive;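 further: the enzyme is Sfp with the accession as filed and its product quenches rhodamine fluorescence; potency means the concentration at half of the fitted maximal effect; 0% = enzyme reaction without inhibitor and -100% = no enzyme wells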
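Fluorescence-quenching assay with 15 nM Sfp, 5 uM rhodamine-CoA and 12.5 uM BHQ-2-labelled ybbR peptide in pH 7.6 Hepes/MgCl2 buffer. Enzyme was pre-incubated with compound for 15 min at room temperature. Rate was taken from the 30-min fluorescence change (525/598 nm).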
GoLoco inh red – inhibitors of human Gai1-RGS12 GoLoco interaction (red fluorophore). P63096. Gai1:RGS12 GoLoco peptide FP, rhodamine, 10 min. Potency, µM (highest dose often 61.6 µM), for inactives: at the top dose activity, negative = inhibition, actives largely listed as inhibitors. hit rate 0.44% among 230,000. AID 880; active means well fitted inhibition curve with a large enough effect, not every such curve was filed as active; inactive means no such curve, though single readings can be large or run the other way; further: potency means the concentration at half of the fitted maximal effect; nearly all actives have a fitted effect of over 30% in size
Target sequence (P63096 whole entry, looked up): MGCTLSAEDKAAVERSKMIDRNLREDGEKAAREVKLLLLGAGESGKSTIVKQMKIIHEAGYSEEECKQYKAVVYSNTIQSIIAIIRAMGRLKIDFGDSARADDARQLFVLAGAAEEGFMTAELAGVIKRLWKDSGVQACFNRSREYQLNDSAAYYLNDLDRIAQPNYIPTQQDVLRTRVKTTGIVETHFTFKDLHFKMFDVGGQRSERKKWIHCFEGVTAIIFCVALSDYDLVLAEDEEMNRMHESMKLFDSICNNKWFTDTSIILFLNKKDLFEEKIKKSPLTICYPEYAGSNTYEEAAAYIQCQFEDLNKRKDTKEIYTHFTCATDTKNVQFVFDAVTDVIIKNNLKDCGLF
Coupling enz – counter-screen for Giardia aldolase inhibitors: coupling enzyme system. coupling enzyme system counterscreen, AmpLite Red fluorescence. activity change, negative = inhibition, % at 58.2 µM, hits read low. hit rate 0.67% among 290,000. AID 2472; in the data active means activity change below about -30%
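First, compound is pin-transferred into glyceraldehyde-3-phosphate coupling-enzyme reagent at 57.5 uM final and held 10 min at RT. Next, substrate, coupling system and AmpLite Red are added. After 20 min RT, fluorescence (525/598 nm) is read.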
Numbers without * were called inactive; [ ] = dose if it differs, or a comment. In the library only some 8.5% were active in any assay of this set; here they are far more common. Unless noted, the call rests on the fitted dose curve; in most records, active means well fitted inhibition curve with a large enough effect (not every such curve was filed as active); inconclusive means small, poorly fitted or top-dose-only effect, or another doubt; inactive means no such curve, though single readings can be large or run the other way. Unless noted, on the % scale 0 is the no-effect control and ±100 the full control effect.

Screening Cc1c2c(nc3nc4ccccc4n13)CC(C)(C)CC2=O returned NPSR antagonist -12%[46.1 µM], ALDH1A1 block -2%, JMJD2E inh -8%, Sfp inh 13%, GoLoco inh red 11% and Coupling enz 1.
For CC1CCCN(S(=O)(=O)c2ccc(S(=O)(=O)NC(C)c3cccs3)cc2)C1 (configuration not stated) the results were NPSR antagonist inconclusive, ALDH1A1 block 38µM*, JMJD2E inh -1%, Sfp inh 28%, GoLoco inh red 90% and Coupling enz -4.
`NCCCCCCNS(=O)(=O)c1cccc2ccccc12` gave ALDH1A1 block 13µM*, JMJD2E inh inconclusive, Sfp inh 22%, GoLoco inh red 2% and Coupling enz -1.
Screening CCCc1cc(=O)oc2c(C)c(O[C@@H]3O[C@H](CO)[C@@H](O)[C@H](O)[C@H]3O)ccc12 returned Sfp inh 7% and Coupling enz 0.
C#C[C@@]1(OC(C)=O)CC[C@@H]2[C@@H]3CCC4=C[C@@H](OC(C)=O)CC[C@H]4[C@H]3CC[C@]21C was read as ALDH1A1 block -17%[20.9 µM], JMJD2E inh -3%[25.5 µM], Sfp inh -12%, GoLoco inh red -3%[21.6 µM] and Coupling enz -1.
Screening C=CCn1c(SCC(=O)Nc2ccc(F)cc2F)nnc1-c1cnccn1 returned Sfp inh 13%.
Screening COc1ccc(CNC(=O)C2CCCN(S(=O)(=O)c3ccc(F)cc3)C2)cc1 (configuration not stated) returned Sfp inh -3%.
COc1cc(C(C)=O)ccc1OCC(O)CN1CCN(S(=O)(=O)c2ccccc2)CC1 (configuration not stated) was read as NPSR antagonist -15%[46.1 µM], ALDH1A1 block 28µM*, JMJD2E inh -5%, Sfp inh 1%, GoLoco inh red -6% and Coupling enz 3.
Cc1ccc(CNC(=O)C2CCN(c3nn4c(=O)cc(C)nc4s3)CC2)cc1 was read as Sfp inh 9% and Coupling enz 5.
COc1ccccc1CN(Cc1cc2cc(C)ccc2[nH]c1=O)Cc1nnnn1CC1CCCO1 (configuration not stated) was read as NPSR antagonist -9%[46.1 µM], ALDH1A1 block inconclusive, JMJD2E inh inconclusive, Sfp inh -22%, GoLoco inh red -14% and Coupling enz -10.
For Cc1ccc(/C=c2/sc3nnc(-c4ccccc4Cl)n3c2=O)o1 the results were NPSR antagonist -27%[46.1 µM], ALDH1A1 block inconclusive, JMJD2E inh -1%, Sfp inh 13µM*, GoLoco inh red 68% and Coupling enz -9.
O=C(C[n+]1ccccc1)Nc1ccccc1Br was read as NPSR antagonist -33%, ALDH1A1 block 1.8µM*, JMJD2E inh -7%, Sfp inh 5%, GoLoco inh red -3% and Coupling enz -17.
Screening O=C(NC1=C(NC2CCS(=O)(=O)C2)C(=O)c2ccccc2C1=O)c1ccccc1 (configuration not stated) returned NPSR antagonist -40%, ALDH1A1 block 20µM*, JMJD2E inh 6%, Sfp inh 35µM*, GoLoco inh red -21% and Coupling enz -62*.
For O=C(CSC(=S)N1CCCCC1)Nc1ncc2c(n1)CCCC2=O the results were NPSR antagonist 1%[7.67 µM], JMJD2E inh 5%, Sfp inh 0%, GoLoco inh red 5% and Coupling enz 0.
`COc1ccc(NC(=O)[C@@H]2[C@@H]3C(=O)N(C4CCCCC4)C(=O)[C@@H]3C3c4ccccc4C=CN32)cc1` (some centres not stated) gave NPSR antagonist -3%[46.1 µM], ALDH1A1 block 0.5µM*, JMJD2E inh 11%, Sfp inh 3%, GoLoco inh red 80% and Coupling enz -31*.
CCOc1cc(/C=N/Nc2nnc(C)n2N)ccc1O was read as Sfp inh 56µM* and Coupling enz -8.
C=CCc1cccc(CNc2nc3ccccc3n2CC)c1O was read as NPSR antagonist inconclusive, ALDH1A1 block inconclusive, JMJD2E inh -10%, Sfp inh -16%, GoLoco inh red -6% and Coupling enz 6.
COc1ccc(CNC(=O)C(c2ccncc2)N(C(=O)Cc2cccs2)c2ccccc2)cc1 (configuration not stated) was read as NPSR antagonist 6%, ALDH1A1 block -7%, JMJD2E inh -3%, Sfp inh 18%, GoLoco inh red -9% and Coupling enz 3.
For O=C(Nc1ccc(Cl)cn1)c1cccc2c(Br)cccc12 the results were Sfp inh -6% and Coupling enz -2.
CCOC(=O)c1ccc(-c2ccc3c(=O)c4ccccc4n(C)c3c2)cc1F was read as Sfp inh 15% and Coupling enz 0.
O=C(CN1CCCc2ccccc21)NCCc1ccc(F)cc1 was read as NPSR antagonist -16%, ALDH1A1 block inconclusive, JMJD2E inh inconclusive, Sfp inh 79µM*, GoLoco inh red -12% and Coupling enz 4.
Screening N#Cc1ccc(Oc2nc(C#N)cc(-c3ccccc3)n2)cc1 returned NPSR antagonist -17%, ALDH1A1 block 4%, JMJD2E inh inconclusive, Sfp inh 40µM*, GoLoco inh red -7% and Coupling enz -2.
`O=C(NCc1ccccc1Br)c1ccncc1` gave Sfp inh 12% and Coupling enz 5.
For O=C(C[n+]1ccccc1)Nc1c(Cl)cc(Cl)cc1Cl the results were NPSR antagonist 58%, ALDH1A1 block 7.9µM*, JMJD2E inh -3%, Sfp inh 20µM*, GoLoco inh red 140% and Coupling enz -23.
Screening O=[N+]([O-])c1ccc(O)c(P(=O)(c2ccccc2)c2ccccc2)c1 returned Sfp inh 3% and Coupling enz 15.
CCCc1sc(N/N=C/c2ccccn2)nc1-c1ccc(F)cc1 was read as NPSR antagonist 10µM*, ALDH1A1 block -9%, JMJD2E inh -5%, Sfp inh -10%, GoLoco inh red 15% and Coupling enz -10.
For COc1ccc2[nH]c(=O)c(CN(Cc3ccc(C)cc3)Cc3nnnn3CC3CCCO3)cc2c1 (configuration not stated) the results were NPSR antagonist -21%[46.1 µM], ALDH1A1 block inconclusive, JMJD2E inh inconclusive, Sfp inh 16µM*, GoLoco inh red 11% and Coupling enz -47*.
For c1ccc2c(c1)[nH]c1c(N3CCOCC3)ncnc12 the results were NPSR antagonist -12%[46.1 µM], ALDH1A1 block inconclusive, JMJD2E inh inconclusive, Sfp inh 1%, GoLoco inh red 5% and Coupling enz -1.

Assay outcomes as filed in PubChem.
